HEK293 tox = Cytotoxic Profiling in HEK 293 Cell Line of Diverse Libraries Using Quantitative High-Throughput Screening; 6.6% of 94,000 active; HEK 293 viability, ATP luminescence (CellTiter-Glo), 48-72 h; Potency, µM (highest dose often 115 µM), usual class: inhibitors; further: nearly all actives have a fitted effect of over 60% in size
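Luminescence from cellular ATP, measured with CellTiter-Glo, indicates HEK 293 viability. Cells plated at 250 cells/well are treated with compound for 48 or 72 hr at 37 degree Celsius before reagent addition.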
FLuc inh-1 = Firefly luciferase inhibition profiling of diverse chemical library using quantitative high-throughput screening; Luciferin 4-monooxygenase (Photinus pyralis), P08659; purified P. pyralis luciferase, luminescence, biochemical; Potency, µM (highest dose often 115 µM), hits mostly inhibitors; 2.5% of 76,000 active; AID 1347043, 2019; further: nearly all actives have a fitted effect of over 65% in size
Target sequence (P08659 whole entry, looked up): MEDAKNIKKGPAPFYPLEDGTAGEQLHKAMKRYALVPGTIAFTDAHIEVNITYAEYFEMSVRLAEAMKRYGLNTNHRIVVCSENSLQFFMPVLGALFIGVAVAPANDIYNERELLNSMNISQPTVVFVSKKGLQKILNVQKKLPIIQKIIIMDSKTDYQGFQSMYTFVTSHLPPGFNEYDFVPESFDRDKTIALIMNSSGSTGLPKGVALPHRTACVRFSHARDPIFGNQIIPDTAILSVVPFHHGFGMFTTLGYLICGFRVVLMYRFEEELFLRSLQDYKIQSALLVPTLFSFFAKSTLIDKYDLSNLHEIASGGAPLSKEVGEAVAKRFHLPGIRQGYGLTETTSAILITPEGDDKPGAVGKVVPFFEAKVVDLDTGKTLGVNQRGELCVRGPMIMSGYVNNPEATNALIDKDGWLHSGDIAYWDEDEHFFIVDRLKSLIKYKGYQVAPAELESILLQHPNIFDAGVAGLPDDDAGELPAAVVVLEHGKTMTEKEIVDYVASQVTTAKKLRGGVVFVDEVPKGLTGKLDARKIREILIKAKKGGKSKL
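FLuc 10nM, D-luciferin 10uM, ATP 10uM, Mg acetate 10mM, Tris acetate pH 7.5, Tween/BSA; cpd qHTS; enzyme added last; CCD luminescence.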
GPT2 inhibitor = Primary qHTS assay for inhibitors of Glutamate pyruvate transaminase 2 (GPT2); Alanine aminotransferase 2 (Homo sapiens), Q8TD30; Recombinant GPT2, coupled pyruvate oxidase/HRP Amplex Red fluorescence; Potency, µM (top dose mostly 57.7 µM), most hits filed as inhibitors; 0.25% of 100,000 active; AID 1671188, 2021; further: nearly all actives have a fitted effect of over 60% in size
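Inhibition is scored from Amplex Red fluorescence generated when pyruvate oxidase and HRP act on pyruvate released by GPT2. Reactions contain 10ng/uL enzyme, 250uM a-KG and 2mM L-alanine and run 30 min at room temperature.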
NIH3T3 tox = Cytotoxic Profiling in NIH 3T3 Cell Line of Diverse Libraries Using Quantitative High-Throughput Screening; NIH 3T3 viability, CellTiter-Glo ATP luminescence, 48-72 h; Potency, µM (titrated, usually from 96.7 µM), most hits filed as inhibitors; 4.3% of 94,000 active; further: nearly all actives have a fitted effect of over 55% in size
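NIH 3T3 cells at 400 cells/well received 23 nL of compound by pintool and were incubated 48 or 72 h at 37 °C. Viability was read as ATP-coupled CellTiter-Glo luminescence.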
NPR1 antag = Natriuretic polypeptide receptor (hNpr1) antagonism - Primary qHTS | Atrial natriuretic peptide receptor 1 (Homo sapiens), P16066 | HEK293 hNpr1 GloSensor cGMP, ANP-stimulated luminescence | Potency, µM (highest dose often 46.3 µM), actives largely listed as inhibitors | 1.6% of 76,000 active; calls by dose curve; further: nearly all actives have a fitted effect of over 60% in size
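Compound pre-incubated 30 min at room temperature on GloSensor-loaded HEK293 cells stably carrying hNpr1 and the pGS-40F cGMP biosensor. Stimulation uses hNppA at 0.1 nM final; luminescence is taken at baseline and 20 min post-agonist.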
FLuc SDR -ATP = Firefly luciferase (FLuc-C-HiBiT) SDR gain of signal screen - without ATP; 7.8% of 1,300 active; Purified FLuc-C-HiBiT, Nano-Glo HiBiT luminescence, no ATP; AID 1963318, 2024; shares compounds with FLuc inh-1; Potency, µM (series often up to 32.7 µM), most hits filed as activators; further: nearly all actives have a fitted effect of over 55% in size
FLuc SDR ATP = Firefly luciferase (FLuc-C-HiBiT) SDR gain of signal screen - plus ATP | shares compounds with FLuc inh-1 | 8.7% of 1,300 active | AID 1963319, 2024 | Potency, µM (highest dose often 32.7 µM), hits mostly activators | purified FLuc-C-HiBiT + ATP, HiBiT complementation luminescence;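 further: signal reports ligand binding via conformational change of the enzyme rather than luciferase catalysis; nearly all actives have a fitted effect of over 55% in size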
FLuc inh-2 = Firefly luciferase (FLuc-C-HiBiT) enzymatic inhibition screen - Functional assay; shares compounds with FLuc inh-1; 42% of 1,300 active; purified FLuc-C-HiBiT enzyme, luciferin luminescence; Potency, µM (top dose mostly 32.7 µM), usual class: inhibitors; AID 1963320, 2024; further: nearly all actives have a fitted effect of over 70% in size
A number is an active result; n = inactive; u = inconclusive; x = no result given. Shown are actives, neighbours in structure and some others; about 10% of the full set was active somewhere. Unless noted, the call rests on the fitted dose curve; in most records, active means well fitted curve in the direction sought with a large enough effect; inconclusive means small, poorly fitted or top-dose-only effect, or another doubt; inactive means no such curve, though single readings can be large; an effect the other way counts as inactive or inconclusive.

SMILES | HEK293 tox | FLuc inh-1 | GPT2 inhibitor | NIH3T3 tox | NPR1 antag | FLuc SDR -ATP | FLuc SDR ATP | FLuc inh-2
CCN1c2cc(C(=O)Nc3ccc4c(c3)OCCO4)ccc2C(=O)N2CCCC21 (stereo unspecified) | u | 5µM | n | u | n | n | n | u
CC(C)c1cccc(NC(=O)C2CCN(C(=O)c3ncn4c3COC(c3ccccc3)C4)CC2)c1 (stereo unspecified) | u | 3.55µM | n | n | n | n | u | 7.85µM
COC[C@@H]1CCCN1Cc1cc2ccc(C)cc2nc1-c1ccc(OC)cc1 | u | u | n | u | n | x | x | x
O=C(c1nc(-c2ccsc2)c2ccccn12)N1CCN(c2ncccn2)CC1 | u | n | n | n | n | x | x | x
COC(=O)c1ccc2nc(C[C@@H]3C[C@@H](C(C)C)[C@H](CNC4CCN(C(C)=O)CC4)C=C3C)[nH]c2c1 | u | n | n | u | n | x | x | x
O=C(NCc1cccnc1)C1CN(S(=O)(=O)C2CC2)CC12CCCCC2 (stereo unspecified) | n | n | n | n | n | x | x | x
O=C(NCCc1cccs1)c1ccc(CN2C(=O)NC3(CCOCC3)C2=O)cc1 | n | n | n | n | n | x | x | x
O=C(Nc1ccc(F)cc1)Nc1cccc(-c2ccc(N3CCOCC3)nn2)c1 | u | 0.89µM | n | u | u | u | u | 2µM
CC(C)CCN1CC(Oc2ccc(F)cc2F)C1 | n | x | n | n | x | x | x | x
O=C(C[C@@H]1C[C@H]2O[C@H](CNCc3ccccc3OC(F)(F)F)[C@@H](O)[C@H]2O1)N1CCOCC1 | n | n | n | n | n | x | x | x
O=S(=O)(c1cccnc1)N1CC(c2nc(CCOCC3CCOCC3)no2)C1 | n | n | n | n | n | x | x | x
O=C(N[C@H]1CCN2C(=O)c3cc(/C=C/c4ccc(O)cc4)ccc3NC(=O)[C@H]12)c1cnccn1 | u | 12.6µM | n | n | n | n | n | n
Cc1ccccc1-c1ccc(COc2ccc3c(cnn3CCC(=O)O)c2)cc1 | u | u | n | u | n | n | n | 16.1µM
Cc1noc(C)c1-c1cc2cc(CO)oc2c(NCCOc2ccccc2)n1 | u | n | n | u | n | x | x | x
C[S+](=O)([O-])NCc1nnc2n1C(C(=O)NCc1ccc(F)cc1)CC2 (stereo unspecified) | n | x | n | n | x | x | x | x
CCNC(=O)NC[C@@H]1C=C(C)[C@H](Cc2nnc(-c3ccccc3F)o2)C[C@H]1C(C)C | u | n | n | u | n | x | x | x
COCC(=O)Nc1ccc(-c2noc([C@@H]3CCCN3Cc3ccc(NC(C)=O)cc3)n2)cn1 | n | n | n | n | n | x | x | x
Cc1ccc(-n2nc(C)c([C@@H]3C=C[C@@H](NC(=O)NC(C)C)C3)c2C)cc1Cl | u | 3.5µM | n | 63µM | 16µM | n | u | 14µM
COc1ccc(-c2cnc3[nH]cc(CC(=O)N4CCN(c5ccccn5)CC4)c3c2)cc1 | 79µM | 7.1µM | n | u | u | n | n | u
Cc1c(-c2ccccc2F)[nH]c2ccc(CNC(=O)C3C=CCN3)cc12 (stereo unspecified) | u | 10µM | n | u | n | n | n | u
COc1ccccc1C(=O)N1CC(CNc2cccnc2)C2(C1)CN(c1ccccc1)C2 (stereo unspecified) | u | n | n | u | n | x | x | x
Cc1noc(-c2cccn3c(CNC(=O)c4ccc(C(C)(C)C)cc4)nnc23)n1 | u | 7.94µM | n | n | n | u | u | 9.89µM
O=C(NCc1ccccc1)C1CCN(C(=O)c2ncn3c2COC(c2ccc(F)cc2)C3)CC1 (stereo unspecified) | n | u | n | n | n | x | x | x
CCc1noc(-c2nc(-c3ccc4c(c3)OCO4)no2)n1 | u | 10µM | n | n | n | n | n | u
CN(Cc1cnccn1)C(=O)c1csc2nc(-c3cccc(C(F)(F)F)c3)cn12 | u | u | n | u | n | x | x | x
SMILES | HEK293 tox | FLuc inh-1 | GPT2 inhibitor | NIH3T3 tox | NPR1 antag | FLuc SDR -ATP | FLuc SDR ATP | FLuc inh-2
CC(C)NC(=O)N1CCCC(c2noc(COc3ccccc3)n2)C1 (stereo unspecified) | n | n | n | n | n | x | x | x
CCC(=O)Nc1cc(-c2nc3ccccc3s2)c(Cl)cc1Cl | x | x | x | x | x | n | n | n
Cc1ccc(C2NC(=O)N(CC(=O)NCCc3ccc(Cl)cc3)C3=C2C(=O)OC3)cc1 (stereo unspecified) | u | n | n | u | n | x | x | x
O=C1CC(c2ccccc2)N(C(=O)CNC(=O)Nc2ccc3c(c2)OCCO3)CCCCCN1 (stereo unspecified) | n | 10µM | n | n | n | n | n | u
COc1ccc(NC(=O)N[C@@H]2C=C[C@@H](c3c(C)nn(-c4ccc(C(C)C)cc4)c3C)C2)cc1 | u | 7.9µM | n | u | n | n | n | n
C[C@@H]1CN(C2(C(=O)N[C@@H](C)C(N)=O)Cc3ccccc3C2)C[C@H](C)O1 | n | n | n | n | n | x | x | x
CCc1ccc(C2=CC(c3cccc(C)c3)n3c(nc4ccccc43)N2)cc1 (stereo unspecified) | x | x | x | x | x | 11µM | u | 0.88µM
CCOc1ccccc1C1NC(=O)N(CC(=O)N(C)c2ccccc2)C2=C1C(=O)OC2 (stereo unspecified) | n | n | n | n | n | x | x | x
C[S+](=O)([O-])CCn1ncc2cc(OCc3cccc(-c4ccc(F)cc4)c3)ccc21 | u | 10µM | n | u | 25.1µM | n | n | u
Cc1ccc(-c2cc(N3CCCN(C(=O)c4cccnc4)CC3)n[nH]2)cc1C | n | n | n | n | n | x | x | x
c1ccc(-c2noc(-c3cncnc3Nc3ccc4c(c3)OCCO4)n2)cc1 | n | u | n | n | n | x | x | x
COc1ccc(-c2cnc(Nc3cccc(N[S+](C)(=O)[O-])c3)c3c2CCO3)cn1 | 89µM | 14µM | n | u | n | n | n | u
CN(C)C(=O)CO[C@H]1COCCN(Cc2ccccn2)C1 | n | n | n | n | n | x | x | x
COc1ccc(OCC(=O)Nc2cc(-c3nc4ccccc4s3)ccc2C)cc1 | x | x | x | x | x | n | n | u
CCOc1cccc(NC(=O)CSc2ncc(-c3ccccc3)[nH]2)c1 | x | x | x | x | x | n | n | n
Cc1cc(C(F)(F)F)nn1CC(=O)N1C[C@@H](Oc2cccnc2)C[C@H]1C(=O)NC1CC1 | n | n | n | n | n | x | x | x
O=C1CC(c2ccccc2)N(C(=O)C2CC2)CCCN(C(=O)Cc2cccnc2)CCN1 (stereo unspecified) | n | n | n | n | n | x | x | x
Clc1ccc(Nc2ncc(-c3cccnc3)c3c2OCC3)cc1 | u | 5µM | n | u | n | n | n | u

Screening results as filed in PubChem.
